ssDAF-12 act: S. stercoralis DAF-12 activation, primary screen | HEK293 ssDAF-12/GRIP1 lit1-tk-luc reporter, luminescence; % of 3 µM dafachronic acid response | activation, % at 6.8 µM | 1% of 370,000 active | AID 652126;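 active = activation above the mean over all tested compounds plus 3 SD, cut at about 0.9% in these data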;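 also: 0% = DMSO-only wells and 100% = 3 µM delta7-dafachronic acid wells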
DAX1 inh-1: inhibits human nuclear receptor DAX1; P51843; HEK293 Gal4-DAX1 luciferase reporter, luminescence; inhibition, % at 6.75 µM; 0.99% of 340,000 active; AID 504766;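 active = inhibition above the mean over all tested compounds plus 3 SD, cut at about 4.2% in these data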;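 also: 0% = DAX1-transfected cells with DMSO and 100% = empty-vector control cells with DMSO; inhibition shows as a rise in luminescence from relieved DAX1 repression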
hcDAF12 agonist: H. contortus DAF-12 activation, primary screen; HEK293 hcDAF-12 lit1-tk-luc reporter, luminescence; 0% DMSO, 100% Δ7-dafachronic acid; activation, % at 6.8 µM; 1.4% of 370,000 active;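 active = activation above the mean of all tested compounds plus 3 SD, cut at about 5.5% in these data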;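 also: 100% = response to 3 µM Δ7-dafachronic acid high control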
DAX1 inh-2: blocks DAX1 repression of SF-1 activated StAR promoter. HEK293T StAR-luciferase reporter, SF-1/DAX-1 repression relief. inhibition, % at 6.8 µM. AID 652010. 1.1% of 370,000 active;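 active = inhibition above the mean over all tested compounds plus 3 SD, cut at about 3.6% in these data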;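 also: 0% = DAX-1 cells with DMSO and 100% = cells lacking DAX-1 with DMSO; higher inhibition means more luminescence from relief of DAX-1 repression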
SMARCA2 activ: SMARCA2 function activation, primary screen | activation, % at 9.1 µM | MG213 cells, MMTV-luciferase reporter, dexamethasone, overnight | 1% of 370,000 active; in the data active = activation above about 7.8%;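 also: 0% = vehicle wells and 100% = reference activator wells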
hgDAF12 agonist: hgDAF-12 agonism, primary luciferase screen; 1.8% of 370,000 active; activation, % at 6.8 µM; HEK293 GAL4-hgDAF12 UAS-luciferase reporter, agonist luminescence; normalized to butyrate control;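 active = activation above a cutoff set at the mean of all screened compounds plus 3 SD, cut at about 10% in these data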;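 also: 0% = DMSO wells and 100% = sodium butyrate wells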
LXRb hcDAF ctr: counter-screen for hcDAF-12 agonists: agonists of human LXR-beta | HEK293 Gal4-LXR tk-luc reporter, luminescence, 24 h; normalized: DMSO 0%, positive control 100% | 3,400 tested, under 10 active | activation, % at 6.8 µM | shares compounds with hcDAF12 agonist;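 active = mean percent activation of the reporter above a cutoff set as the average over tested compounds plus their standard deviation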
Target sequence (P55055 whole entry, looked up, the tested form may be a part): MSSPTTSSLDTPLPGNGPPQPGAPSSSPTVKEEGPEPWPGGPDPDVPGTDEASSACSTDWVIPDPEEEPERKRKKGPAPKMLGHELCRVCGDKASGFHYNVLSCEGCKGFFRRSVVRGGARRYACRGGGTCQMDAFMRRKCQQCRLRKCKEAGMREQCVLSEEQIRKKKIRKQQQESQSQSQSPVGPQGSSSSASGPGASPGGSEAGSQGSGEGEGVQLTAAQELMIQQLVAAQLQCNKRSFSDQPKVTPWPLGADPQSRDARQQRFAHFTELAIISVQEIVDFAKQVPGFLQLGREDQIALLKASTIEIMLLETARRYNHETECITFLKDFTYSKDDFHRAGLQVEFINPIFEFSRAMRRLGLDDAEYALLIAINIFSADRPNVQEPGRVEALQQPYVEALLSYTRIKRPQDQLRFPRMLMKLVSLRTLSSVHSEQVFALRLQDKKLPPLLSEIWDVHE
hcDAF12 ag: confirmation of H. contortus DAF-12 agonists | shares compounds with hcDAF12 agonist | HEK293 hcDAF-12 lit1-tk-luc reporter, luminescence; % of Δ7-dafachronic acid response | activation, % at 6.8 µM | 61% of 3,400 active | AID 743032;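 active = mean activation across triplicate tests above the threshold derived from the earlier primary screen, cut at about 5.5% in these data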;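 also: 0% = DMSO only wells and 100% = 3 µM Δ7-dafachronic acid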
Numbers without * were called inactive. A selection: hits, their analogues and other compounds. The true share with any hit is near 4.8%.

For CN1CCc2c(sc(/N=C/c3c[nH]c4ccccc34)c2C#N)C1 the results were ssDAF-12 act 0.5, hcDAF12 agonist 8.7*, DAX1 inh-2 1.8, SMARCA2 activ 4.2, hgDAF12 agonist 3.9, LXRb hcDAF ctr 0.6 and hcDAF12 ag 9.0*.
O=C(/C=C/c1ccco1)Nc1cccc2cccnc12 was read as ssDAF-12 act 0.6, DAX1 inh-1 0.4, hcDAF12 agonist 6.8*, DAX1 inh-2 0.8, SMARCA2 activ 6.3, hgDAF12 agonist 10.2, LXRb hcDAF ctr 0.3 and hcDAF12 ag 7.0*.
`COc1cccc(/C=C2\CC3(OC(=O)c4ccco4)CCCN2C3)c1` (stereo unspecified) gave ssDAF-12 act -1.3, hcDAF12 agonist -1.8, DAX1 inh-2 -0.8, SMARCA2 activ -2.0 and hgDAF12 agonist -1.7.
`CC1(C)OC(=O)C2=C(CC(CCc3ccccc3)OC2c2cccc(C(F)(F)F)c2)O1` (stereo unspecified) gave ssDAF-12 act -0.2, hcDAF12 agonist 0.2, DAX1 inh-2 0.0, SMARCA2 activ 0.1 and hgDAF12 agonist -1.8.
CC(C)c1[nH]nc2c1C(C(C)C)C(C#N)=C(N)O2 (stereo unspecified) was read as ssDAF-12 act 1.3*, DAX1 inh-1 -0.4, hcDAF12 agonist 6.9*, DAX1 inh-2 0.4, SMARCA2 activ 1.8, hgDAF12 agonist -1.7, LXRb hcDAF ctr -0.1 and hcDAF12 ag 7.8*.
`CC1=NN(c2ccccc2)C(=O)C1N=Nc1ccccc1` (stereo unspecified) gave ssDAF-12 act 0.1, DAX1 inh-1 1.9, hcDAF12 agonist 8.0*, DAX1 inh-2 0.7, SMARCA2 activ 2.7, hgDAF12 agonist 8.5, LXRb hcDAF ctr 0.8 and hcDAF12 ag 11.4*.
Screening CC1CC(C)CN(C(=O)C2CCN(c3cncnc3)CC2)C1 (stereo unspecified) returned ssDAF-12 act -1.0, hcDAF12 agonist 1.0, DAX1 inh-2 -0.1, SMARCA2 activ -4.6 and hgDAF12 agonist -0.4.
`O=C(CSc1ccccc1)NC1CCCCN(Cc2cccc(Cl)c2)C1=O` (stereo unspecified) gave ssDAF-12 act -2.4, hcDAF12 agonist -4.7, DAX1 inh-2 -0.6, SMARCA2 activ -1.1 and hgDAF12 agonist -4.2.
`Cc1cccnc1NC(=O)c1cccc(S(=O)(=O)N2CCCC2)c1` gave ssDAF-12 act 0.2, DAX1 inh-1 0.7, hcDAF12 agonist 7.0*, DAX1 inh-2 0.3, SMARCA2 activ -0.1, hgDAF12 agonist -1.8, LXRb hcDAF ctr -0.1 and hcDAF12 ag 4.8.
Screening O=C(CC1CCCC1)N[C@H](C(=O)N1CCC[C@H]1C(=O)NC1CCCC1)C1CCCCC1 returned ssDAF-12 act -0.3, hcDAF12 agonist 0.3, DAX1 inh-2 1.2, SMARCA2 activ -3.4 and hgDAF12 agonist 0.2.
`O=C(OC12CCCN(C1)/C(=C/c1ccccc1)C2)C1CCCC1` (stereo unspecified) gave ssDAF-12 act -1.2, hcDAF12 agonist -0.2, DAX1 inh-2 0.3, SMARCA2 activ -4.0 and hgDAF12 agonist -1.3.
Screening O=C(Nc1ccc(NC(=O)c2ccc([N+](=O)[O-])o2)cc1Cl)c1ccco1 returned ssDAF-12 act -0.7, DAX1 inh-1 -0.8, hcDAF12 agonist -0.3, DAX1 inh-2 -0.9, SMARCA2 activ 2.5 and hgDAF12 agonist -0.1.
For CC(C)(C)c1ccc(C(=O)NCCC(=O)N2CCCC2)cc1 the results were ssDAF-12 act 0.4, DAX1 inh-1 3.0, hcDAF12 agonist 7.0*, DAX1 inh-2 1.7, SMARCA2 activ 0.8, hgDAF12 agonist 12.3*, LXRb hcDAF ctr 0.9 and hcDAF12 ag 4.9.
CC1=NN(C(N)=S)C(=O)C1N=Nc1ccc(Br)cc1 (stereo unspecified) was read as ssDAF-12 act 0.0, DAX1 inh-1 2.5, hcDAF12 agonist 9.8*, DAX1 inh-2 1.8, SMARCA2 activ 3.6, hgDAF12 agonist 5.3, LXRb hcDAF ctr 1.3 and hcDAF12 ag 12.4*.
Screening Cn1c(CC(=O)Nc2ccccc2)c(Sc2ccccc2)c2ccccc21 returned ssDAF-12 act 0.5, DAX1 inh-1 0.2, hcDAF12 agonist 7.5*, DAX1 inh-2 0.1, SMARCA2 activ 3.4, hgDAF12 agonist 2.0, LXRb hcDAF ctr -0.2 and hcDAF12 ag 3.5.
`CC(=O)NNC(=O)c1cc2c3ccccc3n(C)c2s1` gave ssDAF-12 act -0.6, DAX1 inh-1 0.8, hcDAF12 agonist 3.0, DAX1 inh-2 0.0, SMARCA2 activ -3.9 and hgDAF12 agonist -0.7.
Screening COC(=O)[C@@H]1[C@H](O[Si](C)(C)C(C)(C)C)C2OC2C[C@H]1S(=O)(=O)c1ccccc1 (stereo partly specified) returned ssDAF-12 act -2.0, hcDAF12 agonist -2.2 and hgDAF12 agonist -0.2.
COc1cc(NC(=O)C/C(C)=N/NC(=O)Cc2ccccc2)c(OC)cc1Cl was read as ssDAF-12 act -1.3, DAX1 inh-1 -0.6, hcDAF12 agonist 4.5, DAX1 inh-2 -0.8, SMARCA2 activ -3.1 and hgDAF12 agonist 1.1.
For CCNc1sc(C(=O)c2cccs2)c(N)c1-c1nc2ccccc2s1 the results were ssDAF-12 act 0.3, DAX1 inh-1 2.3, hcDAF12 agonist 3.4, DAX1 inh-2 0.1, SMARCA2 activ -2.3 and hgDAF12 agonist 9.3.
CC(C)(C)C(=O)NC1CCCCN(Cc2ccc(Cl)cc2)C1=O (stereo unspecified) was read as ssDAF-12 act -1.5, hcDAF12 agonist -4.5, DAX1 inh-2 -3.0, SMARCA2 activ -2.9 and hgDAF12 agonist -5.8.
Cc1cc(SCC(=O)c2cccs2)nc2ccccc12 was read as ssDAF-12 act 0.4, DAX1 inh-1 1.7, hcDAF12 agonist 8.8*, DAX1 inh-2 0.7, SMARCA2 activ 6.5, hgDAF12 agonist 9.3, LXRb hcDAF ctr 0.1 and hcDAF12 ag 4.1.
`Cc1cccn2c(=O)c3cc(C(=O)N4CCN(Cc5ccccc5)CC4)sc3nc12` gave ssDAF-12 act -0.9, DAX1 inh-1 -0.9, hcDAF12 agonist 3.7, DAX1 inh-2 -0.6, SMARCA2 activ -1.0 and hgDAF12 agonist 2.1.
`CCN(CCO)C(=O)CC1C(=O)NCCN1Cc1c(F)cccc1Cl` (stereo unspecified) gave ssDAF-12 act -0.2, DAX1 inh-1 2.1, hcDAF12 agonist 10.6*, DAX1 inh-2 0.3, SMARCA2 activ 2.3, hgDAF12 agonist -4.3, LXRb hcDAF ctr -0.3 and hcDAF12 ag 0.5.

Bioassay records as filed in PubChem BioAssay.
